Data from PubChem BioAssay AID435030 (The Scripps Research Institute Molecular Screening Center, 2010).
Hit rate of the full screen: of about 330,000 compounds, about 940 (0.28%) were called active. Rule as the data show it: active = inhibition above about 12%; inactive = the rest. Many of the other results were omitted from the sample, so actives are more common in it than they were.

Experiment: growth inhibition of E. coli expressing H. pylori AddAB, primary screen, AddAB inhibitor project, absorbance (AID 435030);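 also: 0% = vehicle wells of infected cells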
Details: at 11.9 µM, stronger effect = higher value

Row | SMILES | inhibition
1 | Cc1ccc(-c2nn(CCC#N)cc2C(=O)O)cc1C | 2.06% (inactive)
2 | C[C@]12CC[C@H](O)CC1=C([N+](=O)[O-])CC1C2CC[C@@]2(C)C1CC[C@@H]2O (stereo not given in full) | 1.39% (inactive)
3 | CN(C)S(=O)(=O)c1cc(C(=O)N2CCC(C(=O)O)(c3ccccc3)CC2)ccc1Cl | 23.8% (active)
4 | CCc1nc2ccccc2c(=O)n1-c1cccc(OC)c1 | 1.96% (inactive)
5 | c1ccc2sc(N3CCNCC3)nc2c1 | -0.09% (inactive)
6 | COc1ccc(S(=O)(=O)NCc2ccc(C(=O)N3CCC4(CC3)OCCO4)cc2)cc1 | 2.3% (inactive)
7 | C/C(=N/O)c1ccc2ccc3ccccc3c2c1 | 1.43% (inactive)
8 | O=[N+]([O-])c1cnc2ccc3ccccc3c2c1 | 50.7% (active)
9 | CCc1ccc(OCC(=O)N2CCN(CC(=O)Nc3ccccc3Cl)CC2)cc1 | -0.08% (inactive)
10 | Cc1ccc(-n2c(-c3ccc([N+](=O)[O-])cc3)nc3ccccc3c2=O)cc1 | 0.16% (inactive)
